# Inconclusive results are not listed. Unmarked numbers belong to inactive results. Active and inactive are the calls of the source. Calls follow the shape of the dose curve; as a rule, active = well fitted inhibition curve with a large enough effect; inconclusive = small, poorly fitted or top-dose-only effect; inactive = flat fitted curve, though single readings scatter. Where a SMILES comes first, the peptide text is derived from it. [ ]: non-standard residue; d: D form. pGlu = O=C1CC[C@@H](C(=O)O)N1; Thz = O=C(O)[C@@H]1CSCN1
# Target: Phospholipid hydroperoxide glutathione peroxidase GPX4 (Homo sapiens) (UniProt P36969)
# Experiment: Primary qHTS Assay for Inhibitors of Recombinant Selenoprotein Glutathione Peroxidase 4 (GPX4) (AID 1845192); also: nearly all actives have a fitted effect of over 65% in size
# Conditions: recombinant GPX4, GR-coupled NADPH fluorescence, 15 min; series mostly up to 50 µM; activity change, negative = inhibition: at the top concentration
# From the text: Assay Provider: Elias S.J. Arner MD PhD.
# Department of Medical Biochemistry and Biophysics
# Karolinska Institutet, Solna, Stockholm, Sweden
# Selenoprotein glutathione peroxidases (GPX), like the ubiquitously expressed GPX1 and the ferroptosis modulator GPX4, enact their antioxidant activities by reducing hydroperoxides using glutathione. […] GPX1 and GPX4 inhibitors have thus shown promise as anti-cancer agents. Existing inhibitors are often promiscuous, or modulate GPX activity only indirectly, so novel direct inhibitors identified through screening against GPX1 and GPX4 could be valuable. Here, we developed optimized glutathione reductase (GR)-coupled GPX assays for the biochemical high-throughput screen (HTS) of almost 12,000 compounds with known mechanisms of action. Initial hits were triaged using a GR counter-screen, assessed for isoform specificity using a separate GPX2 assay, and were assessed for general selenocysteine-targeting activity using a thioredoxin reductase (TXNRD1) assay. With this suite of assays, we identified novel GPX1/GPX2- and GPX4-specific inhibitors and can here present a validated pipeline for future discovery research for selenoprotein-targeting agents.
# SEQUENCE No. (e.g., 1, 2, 3, etc.); […] (e.g., Cells, Incubation, Reagent, etc.); VALUE; DESCRIPTION.
# 1; Reagent 1; 3 uL; 333.33 nM GPx4 enzyme or no enzyme control in 1536-well, black, solid Greiner assay plate.
# 2; Compound; 25 nL; Kalypsis pin tool (Wako USA) equipped with a 1536-well pin head.
# 3; Incubation; 30 min; room temperature.
# 4; Reagent 2; 1 uL; 500 nM GR, 5 mM GSH, 2.5 mM NADPH solution
# 5; Reagent 3; 1 uL; 2.5 mM CHP in 50% EtOH.
# 6; Detection; Fluorescence; ViewLux microplate reader, excitation 340 nm and emission 450 nm.
# 7; Incubation; 15 min; room temperature.
# 8; Detection; Fluorescence; ViewLux microplate reader, excitation 340 nm and emission 450 nm.
# NOTES (numbers refer to Sequence numbers above)
# 1. 3 µL of 333.33 nM GPX4 and 0.016% BSA in assay buffer (50 mM Tris-HCl, 2 mM EDTA (pH 7.5), 150 mM NaCl) was added to columns 3-48 of 1536-well plates using a BioRAPTR Flying Reagent Dispenser (Let's Go Robotics (LGR), Carlsbad, CA). A no-enzyme control (0.01% BSA in TES assay buffer) was added to columns 1-2.
# 2. 25 nL, library and DMSO controls were added to each well with a pin tool (Kalypsys).
# 3. The assay plates were incubated for 30 minutes at room temperature.
# 4. 1 µL of master mix (500 nM glutathione reductase (GR), 5 mM reduced glutathione (GSH), 2.5 mM NADPH in assay buffer) was added.
# 5. 1 µL of cumene hydroperoxide (CHP) ([2.5 mM] in 50% EtOH) was then added within 5 minutes to initiate the reaction. Final concentrations were: 200 nM GPX4, 1 mM GSH, 0.5 mM CHP, 0.5 mM NADPH, 100 nM GR, 0.01% BSA.
# 6. Initial fluorescence readout (t=0) at 340/450 nm was measured using a ViewLux multimodal detector (PerkinElmer, Waltham, MA).
# 8. Endpoint fluorescence readout (t=15) at 340/450 nm was measured 15 min after room temperature incubation.
# Phospholipid hydroperoxide glutathione peroxidase GPX4 (Homo sapiens), sequence (P36969 whole entry, looked up): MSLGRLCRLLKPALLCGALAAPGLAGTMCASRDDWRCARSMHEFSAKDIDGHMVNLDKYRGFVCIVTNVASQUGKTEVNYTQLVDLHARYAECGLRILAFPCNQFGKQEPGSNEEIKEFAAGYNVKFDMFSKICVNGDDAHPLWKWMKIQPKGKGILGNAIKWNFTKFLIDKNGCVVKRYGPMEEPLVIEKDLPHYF
SMILES,"activity change, negative = inhibition",outcome,Potency
S=c1[nH]c2ccccc2s1,-3.15%,,
O=C1NC(O)=NC1(c1ccccc1)c1ccccc1,-0.472%,,
Nc1nc2c(ncn2[C@@H]2O[C@H](CO)[C@@H](O)[C@@H]2O)c(=O)[nH]1,-5.12%,,
O=C(O)[C@H](O)[C@@H](O)[C@H](O)[C@H](O)CO,-10.9%,,
O=C(Nc1cccc(C(=O)Nc2ccc(S(=O)(=O)O)c3cc(S(=O)(=O)O)cc(S(=O)(=O)O)c23)c1)Nc1cccc(C(=O)Nc2ccc(S(=O)(=O)O)c3cc(S(=O)(=O)O)cc(S(=O)(=O)O)c23)c1,-10%,,
CC(=O)SCC[N+](C)(C)C,,inactive,
O=c1cc(-c2ccccc2)oc2c(O)c(O)ccc12,-12.1%,,
O=C(/C=C/c1ccc(O)cc1)c1ccc(O)cc1O,,,inactive
COc1cc(OC)c(/C=C2/C(=O)Nc3ccccc32)c(OC)c1,,inactive,
COc1cc(CNC(=O)CCCC/C=C/C(C)C)ccc1O,,,inactive
CO/N=C(\C(=O)N[C@@H]1C(=O)N2C(C(=O)O)=C(COC(C)=O)CS[C@H]12)c1csc(N)n1,,,inactive
O=C(c1cc(O)c(O)c([N+](=O)[O-])c1)c1ccccc1F,-12%,,
[O-][n+]1ccccc1SSc1cccc[n+]1[O-],-8.68% [at 27.8 µM],,
CCCCC1C(=O)N(c2ccccc2)N(c2ccc(O)cc2)C1=O (stereo not given),-1.96%,,
O=C(c1ccc(Cl)cc1)N1CCN(c2ccc([N+](=O)[O-])c3ncccc23)CC1,,inactive,
Nc1ccn([C@H]2O[C@H](CO)[C@@H](O)C2(F)F)c(=O)n1,2.77%,,
CN(C)[C@@H]1C(=O)C(C(=O)NCN2CCCC2)=C(O)[C@@]2(O)C(=O)C3=C(O)c4c(O)cccc4[C@@](C)(O)C3C[C@@H]12 (stereo not given in full),-10.3%,,
CCCCCCCC/C=C/C(=O)O,,inactive,
CCOC(=O)N1CCN(/[N+]([O-])=N/Oc2ccc([N+](=O)[O-])cc2[N+](=O)[O-])CC1,,,inactive
CSc1ccccc1N1CCN(CCCCCC(=O)NC2CCCc3ccccc32)CC1 (stereo not given),,inactive,

SMILES,"activity change, negative = inhibition",outcome,Potency
Nc1ncnc2c1ncn2[C@@H]1O[C@H](COP(=O)(O)OP(=O)(O)OP(=O)(O)OP(=O)(O)OC[C@@H]2O[C@H](n3cnc4c(N)ncnc43)[C@@H](O)[C@H]2O)[C@@H](O)[C@H]1O,,inactive,
Nc1nc(Nc2ccccc2)nc2c1ncn2[C@@H]1O[C@H](CO)[C@@H](O)[C@H]1O,-15.8%,,
CC1OC1P(=O)(O)O (stereo not given),,inactive,
Cc1c(Nc2ncccc2C(=O)O)cccc1C(F)(F)F,,inactive,
CCCC(CCC)C(=O)OC1CC2CCC(C1)[N+]2(C)C (stereo not given),2.81%,,
Nc1ccn([C@@H]2O[C@H](CO)[C@@H](O)[C@@H]2O)c(=O)n1,4.36%,,
C[N+]1(C)C2CC(OC(=O)[C@H](CO)c3ccccc3)CC1C1OC12 (stereo not given in full),,,inactive
COc1ccc(NC(=O)/C=C/c2ccc(Cl)cc2)cc1,-16.7%,,
CC12C(=O)OC(=O)C1(C)C1CCC2O1 (stereo not given),-1.26%,,
COc1cccc(C(=O)NCCN2CCN(c3ccc(Cl)cc3)CC2)c1,2.01%,,
COCCOc1cc2nc[nH]c(=O)c2cc1OCCOC,0.749%,,
Nc1cc(-c2ccncc2)c[nH]c1=O,0.708%,,
CCOC(=O)C1=C(C)NC(C)=C(C(=O)OCC)C1c1c(F)c(F)c(F)c(F)c1F,-31%,,
CCNC(=O)[C@H]1O[C@@H](n2cnc3c(N)nc(NCCc4ccc(CCC(=O)O)cc4)nc32)[C@H](O)[C@@H]1O,,inactive,
CC(N)C(=O)OC(C)(C)Cc1ccc(Cl)cc1 (stereo not given),,inactive,
CC(C)(C)c1ccc(S(=O)(=O)/C=C/C#N)cc1,-11%,,
O=C1CC[C@@H](C(=O)N2CSC[C@H]2C(=O)O)N1 ([pGlu]-[Thz]-OH),10.8%,,
CC(=O)c1ccc(OCC(=O)N2CCCCC2)cc1,,inactive,
N[C@H](CCCP(=O)(O)O)C(=O)O,-6.32%,,
CCNc1nc2c(ncn2[C@H]2C[C@H](O)[C@@H](CO)O2)c(=O)[nH]1,,,inactive
